HT1080 IDH1KD tx – qHTS for induction of synthetic lethality in tumor cells producing 2HG: qHTS for the HT-1080-IDH1KD cell line. HT-1080 IDH1 knockdown viability, ATP luminescence, 48 h. Potency, µM (series often up to 46.1 µM), inactives show at the top dose activity, negative = toxicity, hits mostly cytotoxic. actives 2% (n = 360,000). AID 686971, 2013;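 note: potency is the fitted concentration of half-maximal effect; 0% = DMSO wells and -100% = cell-free medium wells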
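Knockdown cells (IDH1KD HT-1080) received compounds 2 h after plating at 750 cells/well and were kept 48 h at 37 °C in 5% FBS RPMI. A CellTiter-Glo luminescence read gave % activity for curve fitting.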
TDP1 cell noCPT – qHTS for Inhibitors of human tyrosyl-DNA phosphodiesterase 1 (TDP1): qHTS in cells in absence of CPT. DT40 Tdp1-/- hTDP1 cells, no CPT, ATP luminescence, 48 h. AID 686978, 2013. Potency, µM (doses to about 46.2 µM), for the others: top-dose activity change, negative = growth inhibition, hits mostly inhibitors. actives 15% (n = 420,000); note: potency is the fitted concentration of half-maximal effect; nearly all actives have a fitted effect of over 55% in size
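A cellular qHTS used chicken DT40 cells lacking endogenous Tdp1 but carrying stably transfected human TDP1. Compounds were applied without camptothecin, and cell growth kinetics were judged by ATP-dependent luminescence after ≥48 hr.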
IL-1B inflam inh – qHTS for Inhibitors of Inflammasome Signaling: IL-1-beta AlphaLISA Primary Screen; THP-1 LPS/ATP IL-1B secretion, AlphaLISA, 16 h; stronger effect = lower value; activity change, % at 57.5 µM; actives 4.7% (n = 360,000); in the data active = activity change below about -50%; inconclusive = mostly about -30% to -49%
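Secreted IL-1B measured by AlphaLISA bead assay after 16 h compound exposure of THP-1 cells; compounds (final up to 57.5 uM) added 1 h before LPS (250 ng/mL) and ATP (1.25 mM) stimulation; lower signal means less secretion.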
HT1080NT lethal – qHTS for induction of synthetic lethality in tumor cells producing 2HG: qHTS for the HT-1080-NT fibrosarcoma cell line; Potency, µM (highest dose often 46.1 µM), for inactives: at the highest dose activity, negative = less viability, most hits filed as cytotoxic; actives 1.6% (n = 360,000); HT-1080-NT fibrosarcoma viability, CellTiter-Glo ATP luminescence, 48 h; AID 686970, 2013;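 note: NT is the 2HG producing partner of a matched IDH1 knockdown line; potency is the fitted concentration of half-maximal effect; 0% = DMSO-treated cells and -100% = media-only wells without cells; nearly all actives have a fitted effect of over 55% in size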
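750 cells/well, RPMI + 5% FBS; 2 h settle, compound pin-transfer, 48 h at 37 degrees C. CellTiter-Glo 10 min RT, luminescence. Normalized to DMSO and media-only wells.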
ALOX12 inh – Primary qHTS assay for inhibitors of human arachidonate 12S-lipoxygenase (ALOX12): Round 2 | Polyunsaturated fatty acid lipoxygenase ALOX12 (Homo sapiens), P18054 | purified 12hLO, xylenol orange hydroperoxide absorbance | Potency, µM (series often up to 108 µM), for the others: at the top dose activity change, negative = inhibition, most hits filed as inhibitors | actives 1.1% (n = 580,000) | AID 1671190, 2021; note: potency is the fitted concentration of half-maximal effect
Target sequence (P18054 whole entry, looked up): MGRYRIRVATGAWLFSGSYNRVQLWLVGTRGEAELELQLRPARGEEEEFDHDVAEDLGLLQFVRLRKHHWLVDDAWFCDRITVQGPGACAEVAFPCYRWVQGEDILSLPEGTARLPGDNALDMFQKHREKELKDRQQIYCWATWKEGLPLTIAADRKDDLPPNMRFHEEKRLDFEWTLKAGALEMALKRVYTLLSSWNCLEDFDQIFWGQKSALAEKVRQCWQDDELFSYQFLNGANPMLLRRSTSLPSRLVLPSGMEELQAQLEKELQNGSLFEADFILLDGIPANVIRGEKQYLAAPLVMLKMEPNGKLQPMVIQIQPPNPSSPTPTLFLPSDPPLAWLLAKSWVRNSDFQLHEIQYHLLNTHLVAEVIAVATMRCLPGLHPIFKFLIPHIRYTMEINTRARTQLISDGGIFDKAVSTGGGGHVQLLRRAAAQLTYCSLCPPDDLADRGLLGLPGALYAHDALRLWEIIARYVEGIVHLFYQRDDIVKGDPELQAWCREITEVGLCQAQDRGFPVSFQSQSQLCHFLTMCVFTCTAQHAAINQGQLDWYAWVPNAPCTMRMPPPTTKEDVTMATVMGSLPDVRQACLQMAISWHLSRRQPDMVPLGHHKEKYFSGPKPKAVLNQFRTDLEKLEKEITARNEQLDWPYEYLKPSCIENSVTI
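Purified human 12hLO (150 nM final) in 25 mM Hepes, 0.01% Triton X-100, pH 7.0 was preincubated 15 min at room temperature with compound. Then 40 uM arachidonic acid was added, 30 min. Hydroperoxide was read by Fe-XO absorbance ratio 573/405 nm.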
TDP1 cell CPT – qHTS for Inhibitors of human tyrosyl-DNA phosphodiesterase 1 (TDP1): qHTS in cells in presence of CPT; chicken DT40 Tdp1-/-;hTDP1 cells + 20 nM CPT, ATP luminescence, 48 h; Potency, µM (titrated, usually from 46.2 µM), for the others: top-dose activity change, negative = growth inhibition, hits mostly inhibitors; actives 12% (n = 420,000); AID 686979, 2013; note: potency is the fitted concentration of half-maximal effect; nearly all actives have a fitted effect of over 55% in size
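Cell growth measured by CellTiter-Glo luminescence after a minimum 48 h, 37 C compound exposure with 20 nM CPT in Tdp1-knockout DT40 cells stably expressing hTDP1, seeded 400/well; qHTS titration format.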
The depositor's hits bear a star; ? = inconclusive; nt = no result given; [ ] = dose if it differs, or a comment. This excerpt belongs to a sample that is enriched for hits. Unless noted, calls come from the whole dose curve; as a rule, active = well fitted curve in the direction sought with a large enough effect; inconclusive = small, poorly fitted or top-dose-only effect, or another doubt; inactive = no such curve, though single readings can be large; an effect the other way counts as inactive or inconclusive. Unless noted, % is set by controls: 0 for no effect and ±100 for the full control effect.

SMILES	HT1080 IDH1KD tx	TDP1 cell noCPT	IL-1B inflam inh	HT1080NT lethal	ALOX12 inh	TDP1 cell CPT
COc1cccc(/C=C2/Sc3ccc(C(=O)NCCN4CCCCCC4)cc3NC2=O)c1	-16%	?	-27	?	?	?
O=C1NC[C@@H](CCCCN2CCN(CCc3ccccc3)C(=O)C2=O)N(CCC2CCCCC2)C1=O	?	-8%	4	17%	0%	-4%
N[C@@H](Cc1cnc[nH]1)C(=O)N1CCC2(CC1)CC(=O)N(Cc1ccccc1)C2	nt	nt	nt	nt	74%	nt
Cc1ccccc1-c1cccc([C@@H]2C[C@H]3CN(Cc4cccnc4)C(=O)[C@]34CCCN24)c1	-24%	18µM*	0	-6%	-15%	23µM*
COC(=O)[C@]1(C)N[C@H](CN(C)C(=O)Nc2ccc(C(F)(F)F)cc2)[C@@H]2C(=O)N(C)C(=O)[C@@H]21	3%	-4%	25	7%	-30%	-18%
CCCCn1c(=NC(=O)c2ccc3c(c2)OCO3)c(C#N)cc2c(=O)n3cccc(C)c3nc21	4%[9.24 µM]	9.2µM*	0	4%	?	7.3µM*
S=C(NCCC(c1ccccc1)c1ccccc1)Nc1ccccc1Cl	0%	?	3	-11%	?	?
CC1CCCN(S(=O)(=O)c2ccc(C(=O)Nc3ccccc3-c3nc4ccccc4[nH]3)cc2)C1 (stereo not drawn)	9%	10µM*	20	10%	1%	18µM*
O=C(OCC(=O)N1CCN(C(=O)c2ccco2)CC1)c1ccccc1C(=O)c1ccccc1	8%	-16%	-1	8%	335%	-27%
COc1ccc(/C=N/NC(=O)c2ccn[nH]2)cc1COc1ccc(Cl)cc1Cl	3%[9.24 µM]	?	-79*	?	1%	?
CCN(CC)C(=O)Oc1c(Cl)cc(Cl)c2cccnc12	-14%	?	-1	-6%	1%	18%
O=C(CCC1CCCC1)N1CCc2c([nH]c3ccccc23)C1c1ccc(F)cc1 (stereo not drawn)	nt	?	nt	nt	0%	?
N=c1c2c(-c3ccccc3)c(-c3ccccc3)n(Cc3ccco3)c2ncn1Cc1ccco1	21µM*	6.5µM*	-6	16µM*	?	9.2µM*
Cc1ccc(Cl)cc1N1CCN(C(=S)NCc2ccco2)CC1	-28%	18µM*	-82*	?	?	-7%
CC(C)(C)c1cc(Cl)ccc1OCCOCCN1CCCC1	18µM*	13µM*	-75*	15µM*	?	?
C/C(=N\Nc1nc(N2CCOCC2)nc(N2CCOCC2)n1)c1cccc([N+](=O)[O-])c1	5%	-17%	-3	1%	7%	4%
Cc1cccn2c(=O)c3cc(C(=O)NCc4ccc(F)cc4)c(=N)n(CC4CCCO4)c3nc12 (stereo not drawn)	0%	23µM*	5	-4%	-23%	?
COc1cc2nc(Nc3ccc(C)c(Cl)c3)nc(N)c2cc1OC	13µM*	?	-94*	?	20µM*	?
CCNC(=S)N(CCc1c(C)[nH]c2ccc(C)cc12)Cc1cccnc1	-2%	29µM*	-1	-3%	31%	?
CCOC(=O)C1CCCN(c2nc3ccccc3nc2C(C#N)C(=O)NCc2ccccc2)C1 (stereo not drawn)	-1%	9.2µM*	-5	2%	-7%	?
CCOc1ccc2c(c1)-c1c(ssc1=S)C(C)(C)N2C(=O)c1ccco1	5.2µM*	2.9µM*	-12	4.6µM*	?	5.2µM*
COc1ccc(CCNC(=O)c2cnn3c2NC(=C2CC2)C=C3C(F)F)cc1OC	nt	13µM*	nt	nt	nt	11µM*
N#Cc1cc2ccncc2c2ccccc12	-11%	8.2µM*	-26	-4%	-7%	?
Cc1cccc(N(C)C(=O)Cc2nn(C)c(=O)c3ccccc23)c1C	nt	nt	nt	nt	0%	nt
COCCN(Cc1cc2cc(C)cc(C)c2nc1Cl)C(=O)Nc1ccccc1	7.1µM*	3.3µM*	38	10µM*	20%	4.6µM*
SMILES	HT1080 IDH1KD tx	TDP1 cell noCPT	IL-1B inflam inh	HT1080NT lethal	ALOX12 inh	TDP1 cell CPT
COc1ccc(C2CC(=O)c3cc(-c4nc(-c5cccc([N+](=O)[O-])c5)cs4)c(=O)n(-c4ccccc4C)c3C2)cc1 (stereo not drawn)	nt	-12%	nt	nt	-20%	-29%
CCN(CC)c1ccc(S(=O)(=O)N2CCOCC2)cc1NC(=O)COC(=O)/C=C/c1ccco1	1%	26µM*	-1	4%	-17%	23µM*
O=c1[nH]c2ccccc2cc1CN(C1CCCCC1)S(=O)(=O)c1ccccc1	nt	nt	nt	nt	-2%	nt
CC(C)(C)C1CCC2(CC1)C(C#N)=C(SCC(=O)NC1CCCCC1)NC(=O)C2C#N (stereo not drawn)	7%[9.24 µM]	16µM*	-25	?	-13%	21µM*
CC(c1ccccc1)N(C)C(=O)NC1CCCC(C(F)(F)F)C1 (stereo not drawn)	nt	nt	nt	nt	-1%	nt
CC1CCCN(S(=O)(=O)c2ccc(N3CCCCS3(=O)=O)cc2)C1 (stereo not drawn)	nt	-28%	nt	nt	?	-21%
Cc1ccc(/C=C(\NC(=O)c2ccc(C)cc2)c2nc(=S)[nH][nH]2)cc1	-15%	?	-11	-11%	20µM*	15µM*
Cc1ccc(CN2CCC[C@]3(N[C@H](c4ccc(C(F)(F)F)cc4)[C@@H]4C(=O)N(C)C(=O)[C@@H]43)C2=O)cc1	-3%	?	5	-1%	?	?
COc1cccc(N2CCN(c3ccc4nnc(CCC(=O)Nc5cccc(C(C)=O)c5)n4n3)CC2)c1	6%	?	24	14%	-7%	16µM*
C/C(=N/NC(=O)c1ccncc1)c1ccccc1	22%	-5%	0	11%	?	4%
O=C(NC1CCCC1)C1CC(O)CN1C(=O)Nc1ccccc1 (stereo not drawn)	-4%	-12%	9	-3%	-12%	-8%
Cc1ccc(C(=O)CC2(O)C(=O)N(CCc3ccccc3)c3ccc(Br)cc32)o1 (stereo not drawn)	-18%	16µM*	-19	-13%	?	?
N#Cc1cc2[nH]c3ccccc3c2[n+](-c2ccc([N+](=O)[O-])cc2)c1N	-2%	?	-97*	-30%	-15%	8%
CCC1CN(C(=O)N2CCC(C(=O)NCCCc3ccccc3)CC2)c2ccccc2O1 (stereo not drawn)	nt	?	nt	nt	-12%	16µM*
O=C(Nc1ccccc1OC(=O)c1ccccc1)c1ccccc1	15µM*	29µM*	59	?	7%	?
Cc1c(CCC(=O)NCCCn2ccnc2)c(=O)oc2cc3oc4c(c3cc12)CCCC4	-27%	10µM*	?	?	18%	9.2µM*
O=C(c1nccc2ccccc12)N1CCc2c(nc3cc(-c4ccccc4)[nH]n3c2=O)C1	nt	nt	nt	nt	11%	nt
